Data taken from PubChem BioAssay (EPA / NIEHS).
Results filed as inconclusive are left out. The source made the active and inactive calls. The calls were made as follows: active = hit-call score of the fitted dose curve at least 0.9, where 1 is the maximum; inconclusive = response in the unintended direction; inactive = score below 0.9.

Biological target: Bile acid receptor (Homo sapiens) (UniProt Q96RI1)
Experiment: OT_FXR_FXRSRC1_0480: Odyssey Thera (OT) 8-hour HEK293T Protein-Complementation Assay for Farnesoid X receptor/SRC-1 Co-activator (AID 2283383)
Procedure: OT_FXR_FXRSRC1_0480 is a cell-based assay that uses HEK293T, a human kidney cell line, with measurements taken at 8 hours after chemical dosing in a 384-well plate.OT_FXR_FXRSRC1_0480 is one of one assay component(s) measured or calculated from the OT_FXR_FXRSRC1_0480 assay. It is designed to make measurements of protein fragment complementation, a form of binding reporter, as detected with fluorescence intensity signals by Protein-fragment Complementation technology.Data from the assay component OT_FXR_FXRSRC1_0480 was analyzed into 1 assay endpoint. This assay endpoint, OT_FXR_FXRSRC1_0480, was analyzed in the positive analysis fitting direction relative to DMSO as the negative control and baseline of activity. Using a type of binding reporter, measures of receptor for gain-of-signal activity can be used to understand the binding at the pathway-level as they relate to the gene NR1H4. Furthermore, this assay endpoint can be referred to as a primary readout, because the performed assay has only produced 1 assay endpoint. To generalize the intended target to other relatable targets, this assay endpoint is annotated to the nuclear receptor intended target family, where the subfamily is non-steroidal.
Protein-fragment complementation assay, or PCA, is a method for the identification and quantification of protein-protein interactions. In the PCA, the proteins of interest ("bait" and "prey") are each covalently linked to fragments of a third protein (e.g. DHFR, which acts as a "reporter"). Interaction between the bait and the prey proteins brings the fragments of the reporter protein in close proximity to allow them to form a functional reporter protein whose activity can be measured.

Chain of Bile acid receptor (Homo sapiens) (Q96RI1 whole entry, looked up): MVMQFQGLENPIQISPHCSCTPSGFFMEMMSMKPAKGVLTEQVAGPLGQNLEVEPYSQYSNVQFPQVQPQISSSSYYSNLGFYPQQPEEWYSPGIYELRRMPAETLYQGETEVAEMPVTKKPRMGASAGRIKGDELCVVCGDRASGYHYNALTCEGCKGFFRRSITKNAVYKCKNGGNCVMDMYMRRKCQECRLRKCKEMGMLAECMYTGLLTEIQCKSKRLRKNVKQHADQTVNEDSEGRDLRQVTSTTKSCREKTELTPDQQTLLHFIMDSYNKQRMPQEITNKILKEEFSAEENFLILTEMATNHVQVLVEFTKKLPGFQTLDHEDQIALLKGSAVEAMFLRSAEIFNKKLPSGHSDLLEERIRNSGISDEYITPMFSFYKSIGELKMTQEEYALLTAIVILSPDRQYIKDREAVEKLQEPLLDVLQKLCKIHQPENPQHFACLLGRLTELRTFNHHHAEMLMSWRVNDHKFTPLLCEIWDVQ

outcome, inactive:
CCCC/C=C\CCCCCCCCCC=O, COc1c(Cl)c(Cl)c(Cl)c(Cl)c1Cl, NCCCN1CCOCC1, CCCCCCCCCCCCCC(=O)O, CC(=O)C=CC1=C(C)CCCC1(C)C, CC(C)(C#N)c1cc(Cn2cncn2)cc(C(C)(C)C#N)c1, CC(C)=CCCC(C)CC=O (stereo unspecified), O=Nc1ccc(Nc2ccccc2)cc1, OCCN1CCNCC1, O=C1NC(=O)c2ccccc21

AC50, active:
BrC1CCC(Br)C(Br)CCC(Br)C(Br)CCC1Br (stereo unspecified) 18.2 µM, CCC(=O)/C=C/C1C(C)=CCCC1(C)C (stereo unspecified) 50 µM, CCN(CC)c1ccc2c(-c3ccccc3C(=O)O)c3ccc(=[N+](CC)CC)cc-3oc2c1 35.2 µM, c1ccc(CCCc2ccccn2)cc1 50 µM, C=CC(C)(O)CCC=C(C)CCC=C(C)C (stereo unspecified) 59.4 µM, COc1cc(C(C)(C)C)c(O)c(C(C)(C)C)c1 67 µM
